# PubChem BioAssay AID485294 (National Center for Advancing Translational Sciences (NCATS), 2010)
# In all, about 370,000 compounds went through this assay and about 150 (0.041%) were called active. About 14% were inconclusive and are not listed. What follows is part of a selection rich in actives, with near analogues and random picks from the rest. A number with no mark means an inactive call. The call rests on the fitted dose curve; in most records, active means well fitted inhibition curve with a large enough effect; inconclusive means small, poorly fitted or top-dose-only effect; inactive means flat fitted curve, though single readings scatter.
# Target: Beta-lactamase (Escherichia coli (strain K12)) (UniProt P00811)
# Sequence (P00811 whole entry, looked up): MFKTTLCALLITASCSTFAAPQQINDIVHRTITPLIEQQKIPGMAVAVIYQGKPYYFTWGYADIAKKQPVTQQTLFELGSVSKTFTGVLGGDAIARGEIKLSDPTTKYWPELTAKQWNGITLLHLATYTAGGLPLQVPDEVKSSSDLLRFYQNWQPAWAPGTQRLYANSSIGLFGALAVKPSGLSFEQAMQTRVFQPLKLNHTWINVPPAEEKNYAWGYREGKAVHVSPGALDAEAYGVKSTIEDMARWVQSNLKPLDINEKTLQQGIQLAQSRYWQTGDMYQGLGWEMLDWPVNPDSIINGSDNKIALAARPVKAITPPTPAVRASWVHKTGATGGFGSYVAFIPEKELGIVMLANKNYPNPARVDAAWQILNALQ
# Test: qHTS Inhibitors of AmpC Beta-Lactamase (assay with detergent); further: nearly all actives have a fitted effect of over 25% in size;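 on activity change, negative = inhibition: 0% = no-compound wells and -100% = no-enzyme wells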
# Conditions: AmpC hydrolysis of nitrocefin, absorbance 480 nm, 0.01% Triton; series mostly up to 114 µM; activity change, negative = inhibition: at the top concentration
# Description: NIH Molecular Libraries Probe Production Network [MLPCN] NIH Chemical Genomics Center [NCGC] Assay Provider: Professor Brian Shoichet, UCSF Assay Overview: This aggregation profiling approach exploits the sensitivity of aggregate formation to detergent. Inhibition of b-lactamase is measured in the presence and absence of 0.01% Triton X-100. This particular assay had the prescence of 0.01% Triton X-100. See Pubchem assay "Promiscuous and Specific Inhibitors of AmpC Beta-Lactamase (assay without detergent)" for related screen. Compounds that inhibit only in the absence of detergent are considered likely promiscuous aggregators. A screen of 1,030 compounds was performed in Brian Shoichet's lab in 96-well format. AmpC activity was measured by following the absorbance at 480 nm. Nitrocefin is a chromogenic substrate: while nitrocefin is yellow (lmax 390 nm), the product of its hydrolysis is red (lmax 486 nm, 17,000 M-1). AmpC beta lactamase was provided by Shoichet Lab, UCSF.
# Buffer: 20 mM phosphate buffer, pH 7.0 Triton X-100: No Detergent screen: 0.0001%, Detergent screen: 0.01%. Reagents/Controls: Buffer in columns 3 and 4 as negative control (no enzyme). 5.3 nM AmpC in columns 1, 2, 5-48. Titration of UCSF compound 9 control (from 10 mM, then 1:2) pin-transferred to column 2. Column 1 is neutral (100% activity). Assay Steps: Six uL of reagents were dispensed to 1536-well Greiner black clear bottom plates. Compounds and controls (23 nL) were transferred via Kalypsys PinTool. The plates were incubated for 15 min at room temperature, and then 2 uL of 800 uM solution of nitrocefin was added to start the reaction. The plates were immediately transferred to and read every 20 seconds for 4 min on ViewLux (Perkin-Elmer) High-throughput CCD imager using 480 nm absorbance protocol. During dispense, reagent bottles were kept submerged into 4 deg C water bath. Keywords: NIH Roadmap, MLSCN, MLI, MLSMR, qHTS, NCGC, AmpC Beta-Lactamase, Aggregation
# Potency means the concentration at half of the fitted maximal effect.
SMILES,"activity change, negative = inhibition [%]",Potency
CC(C)(C)c1ccc(S(=O)(=O)N2CCN(C(=O)c3cc(-c4ccc(Br)cc4)n[nH]3)CC2)cc1,9.24,
CC1=C(c2ccc(C)cc2)S(=O)(=O)NC1=NCCCN1CCN(c2cc(C)ccc2C)CC1,19.9,
CCN(CC)S(=O)(=O)c1ccc2c(c1)N(CC(=O)NCC(C)c1ccccc1)C(=O)CO2 (stereo unspecified),18.7,
CCOC(=O)c1sc(NC(=O)/C=C/c2ccc(C(C)C)cc2)c(C(=O)OCC)c1C,-0.936,
Cc1ccc(NC(=O)c2cc(S(=O)(=O)NCCC3=CCCCC3)ccc2F)cc1C,-2.66,
Cc1ccc(C)c(S(=O)(=O)c2nnn3c2nc(N2CCOCC2)c2sccc23)c1,9.64,
O=C(CN1C(=O)COc2ccc(S(=O)(=O)N3CCCCCC3)cc21)N1CCN(c2cccc(C(F)(F)F)c2)CC1,3.1,
Cc1ccc(-n2c3nc(=O)[nH]c(=O)c-3cc3c(Cl)cccc32)cc1,17.3,
Cc1ccc2nc(COc3cccc(NC(=O)Nc4ccc(C)c(Cl)c4)c3)cc(=O)n2c1,2.19,
COc1ccc(N2C(=O)CSC23C(=O)N(Cc2cccc(F)c2)c2ccccc23)cc1Cl (stereo unspecified),20.8,
Cn1c2cc(B(O)O)sc2c2cnn(Cc3ccccc3F)c(=O)c21,,2.82 µM (active)
O=c1cc2nc(-c3ccccc3)nc(SCCOc3ccc(Cl)cc3)n2[nH]1,-0.807,
O=S(=O)(c1ccc2nc(NCc3ccccc3Cl)ccc2c1)N1CCCCC1,-1.11,
Fc1ccc(C(Nc2ccc(Cl)c(C(F)(F)F)c2)c2nnc(-c3ccccc3)o2)cc1 (stereo unspecified),5.04,
CSc1ccc(CCNC(=O)c2cc(C)nc3c2c(C)nn3-c2cccc(F)c2)cc1,0.607,
CCOC(=O)c1c(CNCc2ccccc2F)c2sc(C)cc2n1C,-3.41,
CC(C)C(=O)NC(=S)Nc1ccccc1F,-9.56,
CCOC(=O)c1c(C)[nH]c(CCC(=O)NCCCN2CCN(c3cc(C)ccc3C)CC2)c1C,-1.88,
Cc1ccc(NC(=O)Cc2ccc(NC(=O)N3CCCCc4ccccc43)cc2)cc1,3.85,
CCC(=O)Nc1ccc2nc(SCC(=O)N3CCc4ccccc43)sc2c1,17,
COC(=O)CN1C(=O)CSc2ccc(S(=O)(=O)Nc3cc(C)ccc3C)cc21,-2.29,
Cc1ccc(-c2cnc(NCc3ccc(C(C)C)cc3)n2C)cc1,1.02,
CCn1c2ccccc2c2nnc(N3CCN(c4cc(C)ccc4C)CC3)nc21,21,
Cc1cc2c(cc1S(=O)(=O)CCC(=O)Nc1ccc(OC(F)(F)F)cc1)OCC(=O)N2,24.8,

SMILES,"activity change, negative = inhibition [%]",Potency
COCCCNC(=O)c1ccc(NC(=O)c2nsc3ccccc23)cc1,1.67,
COc1ccc(Cl)cc1S(=O)(=O)N1CCC(c2ccncc2)CC1,5.01,
CC1CCCN(S(=O)(=O)c2ccc3[nH]c(=O)cc(C(=O)NCCc4ccc(Cl)cc4)c3c2)C1 (stereo unspecified),7.12,
COc1ccc(-c2nc3ccccc3s2)cc1NC(=O)COc1ccccc1C,1.82,
Cc1ccc(S(=O)(=O)N2CCc3cc(C(=O)Nc4ccc(Cl)cc4C)ccc32)cc1,18.7,
CCn1c(CN2CCC(C)CC2)nc2cc(NC(=O)c3ccccc3[N+](=O)[O-])ccc21,22.8,
Cc1ccc(C(=O)NCCSc2c(C)[nH]c3ccccc23)cc1C,9.55,
CCOc1cc(C(=O)NCCc2csc3nc(-c4ccc(C)cc4)nn23)cc(OCC)c1OCC,11.5,
CCOC(=O)c1ccc(NC(=O)CSc2nc3c([nH]c4ccccc43)c(=O)n2C)cc1,2.22,
CCn1cc(C(=O)N2CCN(c3cc(C)ccc3C)CC2)c(=O)c2cc(S(=O)(=O)N(C)C3CCCCC3)ccc21,2,
CCC1=Nc2cc(C(=O)NCCCOC(C)C)ccc2Sc2ccc(C)cc21,-0.0613,
Cc1c(-c2nc(-c3ccc4c(c3)OCO4)no2)nnn1-c1ccc(Br)cc1F,3.22,
O=C1OC(NC(=O)c2ccccc2)C(N2CCOCC2)=C1Cl (stereo unspecified),-0.396,
N#Cc1cccc(CN2CCC(=O)N(CCO)CC2)c1,-1.68,
Cn1c(=O)sc2cc(NS(=O)(=O)c3ccc(C(C)(C)C)cc3)ccc21,23.6,
COc1cccc(N(C(=O)CNC(=O)c2ccco2)C(C(=O)NC2CCCCC2)c2cccnc2)c1 (stereo unspecified),-8.32,
O=C(CC(NCc1cccnc1)C(=O)O)Nc1ccc(O)cc1 (stereo unspecified),18.5,
CC(C)(C)NC(=O)C(c1ccncc1)N(C(=O)CNC(=O)c1ccco1)c1ccc2c(c1)OCO2 (stereo unspecified),-14.3,
Cc1ccc(NC2=C(Cl)C(=O)OC2OC(=O)c2ccccc2C)cc1 (stereo unspecified),,6.31 µM (active)
CCOC(=O)c1ccc(NC(=O)CCS(=O)(=O)c2ccc(C)cc2)cc1,-5.95,
COc1ccccc1C(=O)Nc1c(C(=O)Nc2ccc(C)cc2)oc2ccccc12,-6.46,
COc1ccc(Cn2ccnc2SCC(=O)Nc2ccc3c(c2)OCO3)cc1,5.64,
O=C(Nc1ccc(O)c(-c2nc3ccccc3o2)c1)c1ccc(-c2cccc(Cl)c2)o1,15.3,
COc1ccc(-c2cc(C(F)(F)F)n3nc(-c4ccccc4)cc3n2)cc1OC,0.338,

SMILES,"activity change, negative = inhibition [%]",Potency
CCOC(=O)c1c(S(=O)(=O)N2CCC(C(=O)NCc3ccccc3OC)CC2)c(C)n(C)c1C,6.8,
CC1CCCN(Cc2c(O)ccc3c(=O)c(Oc4ccc(C(C)(C)C)cc4)c(C(F)(F)F)oc23)C1 (stereo unspecified),-1.79,
CSc1nc(=O)c2c(n1C)NC(=O)CC2c1ccccc1OC(C)C (stereo unspecified),5.75,
COc1cc2nc(SCc3ccc(F)cc3)n3nc(CCn4c(C)nc5ccccc54)nc3c2cc1OC,3.25,
CCOc1ccc(-c2n[nH]c3c2C(c2ccccc2OC)N(c2ccc(Br)cc2)C3=O)cc1 (stereo unspecified),-2.45,
Cc1nnc(N2CCCC(C(=O)NCCN(C)C)C2)c2nn(-c3ccccc3)c(C)c12 (stereo unspecified),1.73,
Cc1oc2ncnc(N3CCOCC3)c2c1C(=O)NCCc1ccccc1,18.8,
COc1cc(NS(=O)(=O)c2ccc3c(c2)OCC(C(=O)N2CCCC2)O3)cc(OC)c1 (stereo unspecified),-1.24,
COCCn1c(CCC(=O)Nc2cc(C)ccc2C)nc2cccnc21,17.5,
C[C@@H](NC(=O)OC(C)(C)C)c1nnc(S(=O)(=O)Cc2ccccc2)o1,,8.91 µM (active)
O=C(COc1ccccc1F)Nc1ccc(C(=O)OCc2cc(=O)n3nc(C4CC4)sc3n2)cc1,2.62,
Cc1cccc(NC(=O)Cn2c(C(F)(F)F)nc3ccccc32)c1C,5.01,
CC(C)(C)c1cc(CN2CCN(CCC#N)CC2)cc(C(C)(C)C)c1O,,35.5 µM (active)
COc1ccccc1-c1cc2nc(C)c(CCC(=O)NC3CCCCC3)c(C)n2n1,7.96,
Cc1cccc(-n2ncc(C(=O)N3CCN(c4ccc(Cl)cc4)CC3)c2C2CCN(C(=O)OC(C)(C)C)CC2)c1,22.4,
CNc1ccc(-c2nc(-c3ccco3)no2)cc1[N+](=O)[O-],-1.26,
O=C(Nc1ccc2nc(SCCOc3ccccc3)sc2c1)c1ccco1,13.9,
O=C(Nc1ccc(S(=O)(=O)N2CCC(c3nc4ccccc4s3)CC2)cc1)c1ccccc1F,16.5,
O=C(Cn1c(-c2cccs2)cc2ccccc21)NCCc1ccc(Cl)cc1,0.161,
O=C(Nc1c(C(=O)N2CCN(c3ccc(F)cc3)CC2)oc2ccccc12)c1ccco1,6.2,
Nc1ccc2nc3c(=O)[nH]c(=S)[nH]c3nc2c1,,50.1 µM (active)
COC(=O)C1=C(Nc2ccc(OC)cc2)C=C(C)C(C(=O)OC)C1c1ccc(C)cc1 (stereo unspecified),-11.6,
O=C(COc1ccccc1)NCc1ccc2c(c1)CCN2C(=O)c1ccc(F)cc1,6.72,
Clc1ccc(CSc2nncn3c2cc2occc23)cc1,-10.9,

SMILES,"activity change, negative = inhibition [%]",Potency
CCOC(=O)c1c(NC(=O)c2ccc(S(=O)(=O)N(CC)CC)cc2)sc2c1CCCCC2,-9.3,
CN1C(=O)/C(=C\c2cc(Br)cs2)c2ccccc21,-18.1,
CCN(CCCNC(=O)c1ccc(Sc2ccc(C)cc2)c(NC(C)=O)c1)c1cccc(C)c1,11,
O=C(c1cccs1)c1cn(CCOc2ccc(Cl)cc2)c2ccccc12,-3.12,
Cc1cc(Nc2cccc(C(F)(F)F)c2)nc2ccc(NC(=O)c3ccc(=O)[nH]c3)cc12,1.63,
Cc1nn(Cc2ccc(F)cc2)c(C)c1NC(=O)c1cc(CC(C)C)on1,-7.87,
CC(C)c1ccc(NS(=O)(=O)c2ccc3[nH]cc(C(=O)NC4CCCC4)c(=O)c3c2)cc1,7.5,
CC(=O)c1cccc(NC(=O)CSc2nc3c(c(=O)[nH]2)CCC3)c1,-2.77,
CCc1ccc(NC(=O)c2cnc3c(-c4ccccc4)c(C)nn3c2C)cc1,6.28,
COc1ccccc1NC(=O)COC(=O)COc1ccccc1F,4.46,
COc1ccc2c(Sc3ccc(C)cc3)c(C(=O)NC(C)c3ccccc3)[nH]c2c1 (stereo unspecified),1.51,
O=P(O)(CN1CCCCC1)CN1CCCCC1,-0.346,
CCCCN(CC)CCCNC(=O)c1nn(C)c2c1CS(=O)(=O)c1ccccc1-2,17.6,
Cc1ccccc1C(=O)O,-5.95,
COc1ccc(C(=O)ON=C2c3ccccc3-c3ccccc32)cc1OC,-7.74,
CC(C)c1cc(CN2CCOCC2)cc(C(C)C)c1O,1.24,
COc1ccccc1CNC(=O)CCn1c(=O)c2ccccc2n(CC(=O)Nc2cccc(Cl)c2)c1=O,21.1,
O=C(/C=C/c1ccccc1)Nc1cc(-c2nc3cc(Cl)ccc3o2)ccc1Cl,-2.1,
COc1ccc(-c2nc3nc(C)cc(C)n3c2Nc2c(C)cccc2C)cc1,8.99,
Cc1ccc2c(=O)c(C(=O)c3ccc(Cl)cc3)cn(CC(=O)NC3CCCCC3)c2n1,18.9,
CCOc1ccc(-c2cc3nc(C4CCN(C(=O)OC(C)(C)C)CC4)c(C(=O)Nc4ccc(C(=O)OC)cc4)cn3n2)cc1,-0.405,
CCOc1ccc(NC(=O)CCc2c(C)nn(-c3ccc(N4CCCC4)nn3)c2C)cc1,-8.16,
COc1cc(NC(=O)c2noc3c2CSc2ccccc2-3)cc(OC)c1OC,22.2,
Cc1ccccc1C(=O)Nc1ccccc1NC(=O)c1ccccc1C,0.475,
